Outcome and AC50 data for 14 molecules are collected here from PubChem BioAssay (EPA / NIEHS).

Structures are written as SMILES. Active and inactive are the calls of the source. The calls were made as follows: active = hit-call score of the fitted dose curve at least 0.9, where 1 is the maximum; inactive = score below 0.9.

Common to all, as to settings: primary human HUVEC with PBMC; actives raise or lower the signal
Test [1] is described as follows: BSK_LPS_PGE2: BioMAP Diversity Plus: LPS Assay for Prostaglandin E2 (PGE2) Biomarker Activity (AID 2283082). In outline: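 PGE2 release measured by ELISA in an LPS-activated co-culture of human umbilical vein endothelial cells and peripheral blood mononuclear cells, read at 24 h post-dosing. DMSO served as baseline for bidirectional curve fitting.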
Read-out in test [2]: Macrophage colony-stimulating factor (MCSF), CSF1 (gene 1435)
Kind of test: BSK_LPS_MCSF: BioMAP Diversity Plus: LPS Assay for Macrophage colony-stimulating factor (MCSF) Biomarker Activity (AID 2283083). An outline of the steps: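 Bidirectional fit versus DMSO of ELISA-measured M-CSF in co-cultured human umbilical vein endothelial cells and PBMC, sampled 24 h after dosing.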

Read-out in test [3]: Tissue Factor, F3 (gene 2152)
Put plainly: BSK_LPS_TissueFactor: BioMAP Diversity Plus: LPS Assay for Tissue Factor Biomarker Activity (AID 2283084). An outline of the steps: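 Read-out: CD142 ELISA, 24 h. System: LPS-driven human endothelial/PBMC co-culture. Analysis: up- or down-signal fitted against DMSO.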

Read-out in test [4]: Tumor necrosis factor (Homo sapiens) (UniProt P01375)
Kind of test: BSK_LPS_TNFa: BioMAP Diversity Plus: LPS Assay for Tumour Necrosis Factor alpha (TNFa) Biomarker Activity (AID 2283085).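 As to AC50: TNFa protein level quantified by ELISA in the co-culture.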 In outline: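 TNFa was quantified by ELISA in LPS-activated co-cultures of human endothelial cells and PBMC, 24 h post-dosing. Both increases and decreases versus DMSO were fitted.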

Read-out in test [5]: Vascular cell adhesion molecule 1 (VCAM1), VCAM1 (gene 7412)
Kind of test: BSK_LPS_VCAM1: BioMAP Diversity Plus: LPS Assay for Vascular cell adhesion molecule 1 (VCAM1) Biomarker Activity (AID 2283086). An outline of the steps: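 VCAM-1 quantified by ELISA in an LPS-activated co-culture of human endothelial cells and peripheral blood mononuclear cells, read 24 h post-treatment. Fitted in both directions versus DMSO; parallel SRB staining flags overt cytotoxicity.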

Read-out in a further test: CD38, CD38 (gene 952)
Put plainly: BSK_SAg_CD38: BioMAP Diversity Plus: SAg Assay for CD38 Biomarker Activity (AID 2283087). In outline:
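CD38 quantified by ELISA (fluorescence) in a superantigen-activated endothelial cell–PBMC co-culture at 24 h post-dose. Activity fitted in both directions relative to DMSO; parallel SRB and Alamar Blue cytotoxicity read-outs.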

Read-out in another test: CD40, CD40 (gene 958)
Kind of test: BSK_SAg_CD40: BioMAP Diversity Plus: SAg Assay for CD40 Biomarker Activity (AID 2283088). An outline of the steps: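 Endpoint derived by fitting increases or decreases versus DMSO controls. CD40 is detected by fluorescence ELISA in a human vascular co-culture of endothelium and PBMC at 24 h.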

Read-out in a further test: CD69, CD69 (gene 969)
Put plainly: BSK_SAg_CD69: BioMAP Diversity Plus: SAg Assay for CD69 Biomarker Activity (AID 2283089).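 As to AC50: cell surface CD69 protein quantified by ELISA with fluorescence detection.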 In outline: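 HUVEC co-cultured with PBMC were dosed with chemical, and CD69 was measured by ELISA with fluorescence read-out 24 h later. Bidirectional curve fitting used DMSO as negative control and activity baseline.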

Read-out in test [6]: Monocyte Chemoattractant Protein-1 (MCP1), CCL2 (gene 6347)
Kind of test: BSK_SAg_MCP1: BioMAP Diversity Plus: SAg Assay for Monocyte Chemoattractant Protein-1 (MCP1) Biomarker Activity (AID 2283090). In outline:
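Values derive from bidirectional fitting of ELISA-measured MCP1 against DMSO controls. Readings were taken 24 h after dosing human vascular endothelial cells co-cultured with peripheral blood mononuclear cells under superantigen stimulation.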

Read-out in test [7]: E-selectin (Homo sapiens) (UniProt P16581)
Kind of test: BSK_SAg_Eselectin: BioMAP Diversity Plus: SAg Assay for Eselectin Biomarker Activity (AID 2283091). In outline:
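Endpoint values derive from bidirectional fitting relative to DMSO, using ELISA-measured E-selectin in a human vascular co-culture (umbilical vein endothelium plus PBMC) sampled 24 h after dosing.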

E-selectin (Homo sapiens), sequence (P16581 whole entry, looked up): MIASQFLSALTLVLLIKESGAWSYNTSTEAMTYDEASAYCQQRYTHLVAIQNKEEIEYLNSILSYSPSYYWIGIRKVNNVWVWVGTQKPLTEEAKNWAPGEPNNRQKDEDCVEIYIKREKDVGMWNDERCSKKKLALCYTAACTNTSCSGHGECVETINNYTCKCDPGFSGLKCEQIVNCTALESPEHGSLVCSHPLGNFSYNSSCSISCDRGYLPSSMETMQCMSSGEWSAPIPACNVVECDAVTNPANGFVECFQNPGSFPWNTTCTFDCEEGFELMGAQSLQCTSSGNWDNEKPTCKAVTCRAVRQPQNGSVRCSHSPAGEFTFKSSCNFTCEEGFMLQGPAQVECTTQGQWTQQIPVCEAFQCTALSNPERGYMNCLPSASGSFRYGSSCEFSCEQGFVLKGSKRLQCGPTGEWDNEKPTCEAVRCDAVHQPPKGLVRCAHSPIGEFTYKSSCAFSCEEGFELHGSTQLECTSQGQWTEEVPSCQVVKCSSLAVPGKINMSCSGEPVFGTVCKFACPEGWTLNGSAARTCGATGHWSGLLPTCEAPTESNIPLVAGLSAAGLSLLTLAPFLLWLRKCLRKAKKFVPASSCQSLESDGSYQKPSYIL
Tumor necrosis factor (Homo sapiens), sequence (P01375 whole entry, looked up): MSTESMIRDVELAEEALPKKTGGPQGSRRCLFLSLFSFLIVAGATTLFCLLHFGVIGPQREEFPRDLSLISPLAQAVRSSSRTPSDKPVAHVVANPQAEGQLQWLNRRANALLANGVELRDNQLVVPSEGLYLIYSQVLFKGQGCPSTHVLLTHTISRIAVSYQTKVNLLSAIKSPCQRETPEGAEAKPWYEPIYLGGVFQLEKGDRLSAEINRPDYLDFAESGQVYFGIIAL

As a reminder, the AC50 is the midpoint of the concentration-response curve, whichever way the signal moves. `CCC(C)Nc1c([N+](=O)[O-])cc(C(C)(C)C)cc1[N+](=O)[O-]` (stereo not given): the result in test [1], in test [3], in test [4] and in test [6] was inactive. Also, the AC50 was 11.1 µM (active) in test [2]; 22.8 µM (active) in [5]; 16.6 µM (active) in the test with CD38, CD38 (gene 952); 30.7 µM (active) with CD40, CD40 (gene 958); 15.6 µM (active) in the test with CD69, CD69 (gene 969); 11.9 µM (active) in test [7].

Consider `C[C@H]1[C@H](c2ccc(Cl)cc2)SC(=O)N1C(=O)NC1CCCCC1`, for which the outcome in [1], in test [3] and in [4] was inactive. Also, the AC50 in test [2] is 14.6 µM (active); in test [5], 12.5 µM (active); with CD38, CD38 (gene 952), 16 µM (active); in the test with CD40, CD40 (gene 958) it was 15.4 µM (active); with CD69, CD69 (gene 969), 13.5 µM (active); in test [6] it was 27 µM (active). Besides, the AC50 in test [7] is 15.2 µM (active).

For the molecule `CCS(=O)(=O)c1cccnc1S(=O)(=O)NC(=O)Nc1nc(OC)cc(OC)n1`, the results for the AC50 in test [1] and in test [4] were 2.31 µM (active) and 1.75 µM (active), respectively. In addition, the outcome is “inactive” in test [2]; “inactive” in [3]; “inactive” in test [5]; “inactive” in the test with CD38, CD38 (gene 952); “inactive” with CD40, CD40 (gene 958); “inactive” with CD69, CD69 (gene 969). Moreover, the outcome in [6] and in test [7] was inactive.

Turning to `CNC(=O)CSP(=S)(OC)OC`, the outcome in [1] was “inactive”; in [2] it was “inactive”; in test [3], “inactive”; in [4], “inactive”; in test [5], “inactive”; with CD38, CD38 (gene 952), “inactive”. The outcome was “inactive” in the test with CD40, CD40 (gene 958); “inactive” in the test with CD69, CD69 (gene 969); “inactive” in test [6]; “inactive” in test [7].

For `O=[N+]([O-])/N=C1\NCCN1Cc1ccc(Cl)nc1`, the outcome was “inactive” in test [1]; “inactive” in test [2]; “inactive” in test [3]; “inactive” in test [4]; “inactive” in test [5]; “inactive” with CD38, CD38 (gene 952). The outcome with CD40, CD40 (gene 958) was “inactive”; with CD69, CD69 (gene 969) it was “inactive”; in test [6], “inactive”; in test [7], “inactive”.

On to `CCOC1Oc2ccc(OS(C)(=O)=O)cc2C1(C)C` (stereo not given), for which the outcome in test [1] is “inactive”; in [2], “inactive”; in test [3], “inactive”; in test [4], “inactive”; in test [5], “inactive”; with CD38, CD38 (gene 952), “inactive”. In addition, the outcome in the test with CD40, CD40 (gene 958) is “inactive”; in test [6], “inactive”. Moreover, the AC50 in the test with CD69, CD69 (gene 969) was 18.4 µM (active); in test [7], 23.5 µM (active).

Regarding `CCOCN(C(=O)CCl)c1c(C)cccc1CC`, the outcome in test [1] was “inactive”; in test [3], “inactive”; with CD40, CD40 (gene 958), “inactive”. Also, the AC50 in test [2] was 23.9 µM (active); in test [4], 5.13 µM (active); in test [5], 20 µM (active); with CD38, CD38 (gene 952), 27 µM (active); with CD69, CD69 (gene 969), 11.8 µM (active); in test [6] it was 36 µM (active). The AC50 in test [7] was 17.1 µM (active).

Consider `O=C(Nc1ccccc1)Nc1cnns1`, for which the outcome in test [1] was “inactive”; in test [2], “inactive”; in [3], “inactive”; in [5], “inactive”; with CD38, CD38 (gene 952), “inactive”; in the test with CD40, CD40 (gene 958), “inactive”. In addition, the outcome was “inactive” with CD69, CD69 (gene 969); “inactive” in [6]; “inactive” in test [7]. Besides, the AC50 in test [4] was 18.4 µM (active).

As to `C#CCN1C(=O)COc2cc(F)c(N3C(=O)C4=C(CCCC4)C3=O)cc21`, the outcome in test [1] was “inactive”; in test [2], “inactive”; in test [3], “inactive”; in test [4], “inactive”; in test [5], “inactive”; with CD40, CD40 (gene 958) it was “inactive”. Also, the outcome is “inactive” with CD69, CD69 (gene 969) and “inactive” in test [6]. Further, the AC50 in the test with CD38, CD38 (gene 952) was 14.2 µM (active); in test [7] it was 16.3 µM (active).

Regarding `CC1(C)C(C=C(Cl)Cl)C1C(=O)OC(C#N)c1ccc(F)c(Oc2ccccc2)c1` (stereo not given), the results for the AC50 in test [1] and in [6] were 5.22 µM (active) and 7.41 µM (active), respectively. Besides, the outcome in test [2] was “inactive”; in test [3] it was “inactive”; in test [4], “inactive”; in test [5], “inactive”; with CD38, CD38 (gene 952), “inactive”; with CD40, CD40 (gene 958) it was “inactive”. Also, the outcome in the test with CD69, CD69 (gene 969) was “inactive”; in test [7], “inactive”.

For `CCC(C)(C)C(=O)OC1=C(c2ccc(Cl)cc2Cl)C(=O)OC12CCCCC2`, the outcome in [1] was inactive. For the same molecule, the AC50 is 17.5 µM (active) in [2]; 14.1 µM (active) in [3]; 32.5 µM (active) in [4]; 24.4 µM (active) in test [5]; 10.3 µM (active) with CD38, CD38 (gene 952); 10.6 µM (active) with CD40, CD40 (gene 958). The AC50 with CD69, CD69 (gene 969) is 14.9 µM (active); in [6], 16.7 µM (active); in [7] it was 11.5 µM (active).

As to `OCCOc1ccccc1`, the outcome in test [1] is “inactive”; in test [2], “inactive”; in [3] it was “inactive”; in test [4], “inactive”; in [5] it was “inactive”; in the test with CD38, CD38 (gene 952), “inactive”. The outcome is “inactive” with CD40, CD40 (gene 958); “inactive” with CD69, CD69 (gene 969); “inactive” in [6]; “inactive” in [7].

For `CC1(c2ccc(Oc3ccccc3)cc2)OC(=O)N(Nc2ccccc2)C1=O` (stereo not given), the AC50 in test [1] was 6.92 µM (active); in test [2] it was 20 µM (active); in test [3] it was 28.4 µM (active); in test [5] it was 20 µM (active); with CD38, CD38 (gene 952), 19.9 µM (active); with CD40, CD40 (gene 958), 15.8 µM (active). In addition, the AC50 was 20 µM (active) with CD69, CD69 (gene 969); 19.8 µM (active) in test [6]; 15.6 µM (active) in test [7]. For the same molecule, in [4], the outcome was inactive.

Take `Cc1[nH]c(=O)n(C(C)(C)C)c(=O)c1Cl`: the outcome was “inactive” in test [1]; “inactive” in test [2]; “inactive” in [3]; “inactive” in test [4]; “inactive” in test [5]; “inactive” with CD38, CD38 (gene 952). Besides, the outcome with CD40, CD40 (gene 958) was inactive. Moreover, the AC50 with CD69, CD69 (gene 969) is 3.68 µM (active); in test [6], 5.42 µM (active); in test [7], 20 µM (active).
